In the library only some 2.3% were active in any assay of this set; here they are far more common.
ABHD5-PLIN5 inh = inhibitors of human ABHD5-perilipin-5 interaction; inhibition, % at 4 µM; Split G. princeps luciferase complementation, luminescence, 4 h; 360,000 tested, 0.78% active; Q00G26+Q8WTS1; AID 602281;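 active = inhibition above the mean inhibition across every tested compound plus 3 SD, cut at about 22% in these data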
NTR1 ag = NTR1 (human) agonism; 330,000 tested, 0.17% active; NTR1-U2OS beta-arrestin-GFP spot imaging, agonist mode; activation, % at 20 µM; P30989;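 active = activation at or above 40% of the spot to cytoplasm intensity ratio, with at least 20 cells analyzed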
m5-HT2A agonist = activates the mouse 5-HT2A serotonin receptor. CHO-K1 mHTR2A beta-arrestin complementation, luminescence; percent of 30 µM serotonin response. activation, % at 7.6 µM. 360,000 tested, 0.66% active;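 active = activation above a run cutoff, the mean activation of all tested compounds plus 3 SD, cut at about 14% in these data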
Target sequence (P35363 whole entry, looked up): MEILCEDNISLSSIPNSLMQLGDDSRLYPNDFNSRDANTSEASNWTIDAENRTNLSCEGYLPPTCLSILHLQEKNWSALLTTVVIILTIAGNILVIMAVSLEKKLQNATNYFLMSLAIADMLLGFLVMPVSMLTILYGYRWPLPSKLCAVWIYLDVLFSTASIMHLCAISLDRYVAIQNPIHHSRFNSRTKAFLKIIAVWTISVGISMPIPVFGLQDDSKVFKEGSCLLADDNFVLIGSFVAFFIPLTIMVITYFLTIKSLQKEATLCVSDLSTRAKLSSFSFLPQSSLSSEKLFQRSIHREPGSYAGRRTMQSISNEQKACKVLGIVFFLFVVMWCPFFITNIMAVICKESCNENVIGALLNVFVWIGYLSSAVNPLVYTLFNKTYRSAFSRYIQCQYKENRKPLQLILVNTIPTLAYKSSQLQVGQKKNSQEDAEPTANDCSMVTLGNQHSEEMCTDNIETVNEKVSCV
Granule exo inh = blocks lytic granule exocytosis; inhibition, % at 10 µM; TALL-104 LAMP-1 surface exposure, flow cytometry; cells stimulated with thapsigargin and PMA; AID 651702; 360,000 tested, 0.66% active;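 active = inhibition above about 55%, limit read from the data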
B2AR ag = agonists of human beta-2 adrenergic receptor inducing internalization | 340,000 tested, 0.43% active | Am2.2-beta2AR cells, FAP receptor internalization, flow cytometry | P07550 | response, % (test concentration not listed);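 active = response above a set limit, near 3 SD of response in nonfluorescent compounds, cut at about 42% in these data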
Beta2AR ag CP1 = agonists of human beta-2 adrenergic receptor; shares compounds with B2AR ag; percent response (surface receptor), % at 10 µM; Am2.2-beta2AR cells, FAP surface receptor, flow cytometry; stronger effect = lower value; 1,100 tested, 25% active;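 active = surface receptor percent response at or below 58%, roughly 3 SD from nonfluorescent compounds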
FAP fluor counter = fluorescence artifact in beta-2AR agonist FAP counterscreen; shares compounds with B2AR ag; Am2.2 cells, FAP fluorogen flow cytometry; stronger effect = lower value; calls only at 10 µM; 1,100 tested, under 10 active; AID 588765;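 active = percent response below a set limit in fluorescence channel 1 and below 50% in channel 8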
ABHD5-PLIN5 conf = ABHD5-PLIN5 interaction inhibition, confirmed | AID 651612 | biochemical ABHD5-PLIN5 interaction, luminescence | shares compounds with ABHD5-PLIN5 inh | 2,200 tested, 67% active | inhibition, % at 4 µM; in the data active = inhibition above about 23%
HNF4 counter = HNF4 split-luciferase signal hit, counter-screen | 2,200 tested, 77% active | shares compounds with ABHD5-PLIN5 inh | AID 651674 | inhibition, % at 4 µM | HNF4 dimerization, luminescence, biochemical;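 active = mean inhibition across replicate wells exceeding the computed hit threshold, cut at about 13% in these data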;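 note: light from luciferase halves that rejoin when HNF4 fusion proteins dimerize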
Exocytosis CP01 = blocks lytic granule exocytosis; shares compounds with Granule exo inh; TALL-104 cells, LAMP-1 externalization, flow cytometry; stimulated with PMA plus thapsigargin; inhibition, % at 10 µM; 1,500 tested, 11% active; AID 651954; in the data active = inhibition above about 60%
Each line names hits and unclear results; the compound was inactive in the other large screens (follow-up assays come after a bar, where shown).

c1ccc2c(c1)CN(Cc1ccc3c(c1)OCO3)Cc1cnnn1-2	none (no result: NTR1 ag, B2AR ag)
COC(=O)C1=C(c2ccc(OCc3ccccc3)cc2)C[C@@H]2CC[C@H]1N2C(=O)NCc1ccc(OC)c(OC)c1	none | Beta2AR ag CP1 inactive | FAP fluor counter inactive
CCC(C)C1NC(=O)C2CCCN2C(=O)C(CC(C)C)OC(=O)CCNC(=O)C(C)N(C)C(=O)C(C(C)C)N(C)C1=O (stereo not given)	none (no result: NTR1 ag)
CC(=NCc1ccc2c(c1)OCO2)c1c(O)n(-c2ccc(C)cc2)c(=O)[nH]c1=O	ABHD5-PLIN5 inh 98.5 | ABHD5-PLIN5 conf inactive | HNF4 counter inactive
CN1C(=O)C(=Cc2sc(=O)n(-c3ccccc3)c2N2CCCCC2)C(=O)N(C)C1=O	none (no result: NTR1 ag)
O=C1NC(=O)N(c2ccc(Br)cc2)C(=O)/C1=C/c1ccsc1	none
Cn1cccc1/C=C1/C(=O)NC(=O)N(Cc2ccc(F)cc2)C1=O	none
CC(NCc1ccc(Cl)cc1)C(O)c1ccccc1 (stereo not given)	none | Beta2AR ag CP1 inactive | FAP fluor counter inactive
COC(=O)C1=C(c2cc3ccccc3s2)C[C@@H]2CC[C@H]1N2C(=O)NCc1ccc(C(F)(F)F)cc1	B2AR ag 73.9 | Beta2AR ag CP1 inactive | FAP fluor counter inactive
NCCc1ccc(OCc2ccccc2)c(OCc2ccccc2)c1	ABHD5-PLIN5 inh 27.7, B2AR ag 43.4 | Beta2AR ag CP1 inactive | FAP fluor counter inactive | ABHD5-PLIN5 conf inactive | HNF4 counter inactive
Cc1ccc(-n2c(=O)[nH]c3ccccc3c2=O)cc1[N+](=O)[O-]	none (no result: NTR1 ag, B2AR ag)
CCOC(=O)[C@]12Cc3cc(OC)ccc3[C@H]1N(C(C)C)C(=O)c1cc(OC)ccc12	none (no result: NTR1 ag, B2AR ag)
COc1ccc(-n2c(O)c(/C=C3\C=Nc4ccc(Br)cc43)c(=O)[nH]c2=O)c(OC)c1	none
COc1cc(O)c2c(c1)/C=C/C[C@H](O)[C@H](O)C(=O)CCC[C@H](C)OC2=O	none (no result: NTR1 ag, B2AR ag)
CC12CCC(O)CC1CCC1C2CCC2(C)C(C(=O)CO)CCC12 (stereo not given)	none (no result: NTR1 ag, B2AR ag)
CCC[C@H](N[C@@H](CCC)[C@H](O)c1ccccc1)[C@H](O)c1ccccc1	none | Beta2AR ag CP1 inactive | FAP fluor counter inactive
COC(=O)C1=C(c2ccc(OCc3ccccc3)cc2)C[C@@H]2CC[C@H]1N2C(=O)NCc1ccccc1OC	none (no result: NTR1 ag, B2AR ag)
CN1[C@@H]2CC[C@H]1CC(OC1c3ccccc3CCc3ccccc31)C2 (stereo not given in full)	ABHD5-PLIN5 inh 32.0 | ABHD5-PLIN5 conf 77.2 | HNF4 counter 35.0
CCCCn1nnnc1C(CCSC)N1CCC2(CC1)C(=O)NCN2c1ccccc1 (stereo not given)	none (no result: NTR1 ag, B2AR ag)
CNC(=O)C[C@H]1CC[C@@H]2NC[C@H](O)COC[C@H]2O1	none (no result: NTR1 ag, B2AR ag)
CCOC(=O)[C@]12Cc3cc(OC)ccc3[C@H]1N(CCC(=O)OC)C(=O)c1cc(OC)ccc12	none (no result: NTR1 ag, B2AR ag)
COC(=O)[C@@H]1[C@@H](C(=O)OC)C2(c3ccccc3-c3ccccc32)N(c2ccc(Cl)cc2)N1C#N	ABHD5-PLIN5 inh 77.7 | ABHD5-PLIN5 conf 97.3 | HNF4 counter 96.5
COc1ccc(CNCCc2c(C)[nH]c3ccc(OC(F)(F)F)cc23)c(OC)c1	B2AR ag 43.0 | Beta2AR ag CP1 inactive | FAP fluor counter inactive
CCOC(=O)CNC(=O)N1Cc2cc(N3CCOCC3)ccc2-n2nncc2C1	none (no result: NTR1 ag, B2AR ag)
COc1ccc(-n2c(O)c(/C=C3\C=Nc4ccc(Br)cc43)c(=O)[nH]c2=O)cc1	ABHD5-PLIN5 inh 36.2 | ABHD5-PLIN5 conf 36.1 | HNF4 counter 29.0
Cc1ccccc1N1C(=O)CC(=O)NC1=O	none
O=[N+]([O-])c1ccc(N2CCNCC2)cc1N1CCCCC1	none
CC(Cc1ccc(O)cc1)NCC(O)c1ccc(O)c(O)c1 (stereo not given)	Granule exo inh 65.7 (no result: NTR1 ag, B2AR ag) | Beta2AR ag CP1 9.6 | FAP fluor counter inactive | Exocytosis CP01 inactive
Cc1cc(C)cc(N2C(=O)NC(=O)/C(=C\c3cc(C)n(C)c3C)C2=O)c1	none
Fc1cccc(-c2ccc3c(c2)CN(C(=S)NCCc2ccccc2)Cc2cnnn2-3)c1	none (no result: NTR1 ag, B2AR ag)
Cc1ccc(OC(=O)N(C)C[C@@H]2OCc3cnnn3CCCC(=O)N([C@@H](C)CO)C[C@@H]2C)cc1	none (no result: NTR1 ag, B2AR ag)
COc1cc(OC)c(OC)cc1CNC(C)C(O)c1ccccc1 (stereo not given)	none | Beta2AR ag CP1 inactive | FAP fluor counter inactive
O=C1NC(=O)N(Cc2ccc(F)cc2)C(=O)/C1=C\C=C\c1ccco1	ABHD5-PLIN5 inh 29.5, B2AR ag 48.4 | ABHD5-PLIN5 conf 96.1 | HNF4 counter 61.9
COc1cc(OC)c(OC)cc1CNCCc1ccc(OC)c(OC)c1	none
C[C@]12CCC3[C@@H](CCC4=CC(=O)CC[C@@]43CO)C1CCC2=O (stereo not given in full)	none
CCCCn1nnnc1C(CC)N1CCC2(CC1)C(=O)NCN2c1ccccc1 (stereo not given)	none (no result: NTR1 ag, B2AR ag)
CCc1ccc(N2C(=O)CC(=O)NC2=O)cc1	ABHD5-PLIN5 inh 23.8 | ABHD5-PLIN5 conf inactive | HNF4 counter 15.5
Oc1ccc2c3c1OC1c4[nH]c5ccccc5c4C[C@@]4(O)C(C2)N(CC2CC2)CC[C@]314 (stereo not given in full)	none
CCNC(=S)N(C)CCc1cc2c(c(OC)c1C=C1C(=O)N(C)C(=O)N(C)C1=O)OCO2	ABHD5-PLIN5 inh 29.2 | ABHD5-PLIN5 conf inactive | HNF4 counter 18.2
COc1ccc(C[C@H]2NC[C@H](O)[C@H]2OC(C)=O)cc1	B2AR ag 94.2 | Beta2AR ag CP1 27.9 | FAP fluor counter active
O=C(CCc1ccccc1)N1Cc2cc(N3CCCCC3)ccc2-n2nncc2C1	none (no result: NTR1 ag, B2AR ag)
CCCCC(CC)CNCC(O)c1ccccc1 (stereo not given)	none
COc1ccccc1N1C(=O)CC(=O)NC1=O	ABHD5-PLIN5 inh 26.7 | ABHD5-PLIN5 conf inactive | HNF4 counter 35.8
CC(CCc1ccccc1)NC(C)C(O)c1ccc(O)cc1 (stereo not given)	none | Beta2AR ag CP1 inactive | FAP fluor counter inactive
CC(NCc1cccc(Cl)c1Cl)C(O)c1ccccc1 (stereo not given)	none | Beta2AR ag CP1 inactive | FAP fluor counter inactive
COc1cccc(N2C(=O)CC(=O)NC2=O)c1	ABHD5-PLIN5 inh 27.3 | ABHD5-PLIN5 conf inactive | HNF4 counter 31.8

Assay outcomes from PubChem.
